The source of these data is PubChem BioAssay.

The target in this experiment is Torsin-1A-interacting protein 2 (Homo sapiens) (UniProt Q8NFQ8). The experiment is described as follows: LULL1 binders on small-molecule microarray, primary screen, cell lysate, human LULL1 lysate, 635/667 nm fluorescence (AID 1092).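 Also: probe is lysate of COS7 cells overexpressing human LULL1; score merges per-feature 667 nm fluorescence with signal-to-noise.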 The following applies: hLULL1 lysate binding, 635 nm fluorescence, higher = more signal.
Torsin-1A-interacting protein 2 (Homo sapiens), sequence (Q8NFQ8 whole entry, looked up): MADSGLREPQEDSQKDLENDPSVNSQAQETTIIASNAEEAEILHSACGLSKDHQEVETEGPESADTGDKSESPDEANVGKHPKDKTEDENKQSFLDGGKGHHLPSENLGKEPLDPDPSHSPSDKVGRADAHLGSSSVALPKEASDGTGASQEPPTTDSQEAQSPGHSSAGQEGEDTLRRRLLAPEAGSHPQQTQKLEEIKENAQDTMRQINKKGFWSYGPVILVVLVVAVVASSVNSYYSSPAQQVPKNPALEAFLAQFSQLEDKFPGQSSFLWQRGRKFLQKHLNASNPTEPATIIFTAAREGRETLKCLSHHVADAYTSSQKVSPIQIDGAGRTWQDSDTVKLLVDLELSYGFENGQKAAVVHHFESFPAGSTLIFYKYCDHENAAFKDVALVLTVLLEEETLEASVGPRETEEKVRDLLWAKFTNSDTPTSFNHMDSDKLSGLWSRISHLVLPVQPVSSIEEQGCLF
Take `O=C1CCCC(C2=CCCCC2=O)C1` (stereo not given): the composite z-score is -0.168.
As for `Cn1c(=O)n2n(c1=O)[C@H]1[C@H](O)[C@@H]3O[C@@H]3C(=NOCc3ccccc3)[C@H]1CC2`, the figure is 2.31; as for `CO[C@H](C1CCCCC1)[C@H](C)C=CCC(=O)OCCCc1ccccc1`, -0.242; as for `COC(=O)[C@H](C)NC(=O)CCC1CC(OC(=O)NCc2ccc3c(c2)OCO3)CC2(CCCC(COC(=O)NCC(c3ccccc3)c3ccccc3)O2)O1` (stereo not given in full), 2.65.
As for `O=c1n(-c2ccccc2)c(=O)n2n1CC[C@@H]1C(=NOCc3ccccc3)[C@H]3O[C@H]3[C@@H](O)[C@@H]12`, the figure is -0.0733.
On to `COC(=O)[C@H]1[C@@H](O)[C@@]2(O)c3ccccc3O[C@@]2(c2ccccc2)[C@@H]1c1ccccc1`, for which the composite z-score stood at 0.124.
For `COC(=O)CC=C[C@@H](C)[C@@H](C=NOC(C)CN1CCCc2nc(C)c(C)cc21)OC` (stereo not given in full) the value was 0.283.
For `COC(=O)[C@H](C)NC(=O)CCC1CC(OC(=O)NCCc2ccc(F)cc2)CC2(CCCC(COC(=O)NCc3cccc(C(F)(F)F)c3)O2)O1` (stereo not given in full) the value was 1.79.
As for `Cc1ccc(S(=O)(=O)N[C@H]2COC(=O)CC=C[C@H](C)[C@@H](NS(=O)(=O)c3ccc(C)cc3)COC(=O)CC=C[C@@H]2C)cc1`, the figure is 0.247.
In the case of `CON=C1[C@H]2CCn3c(=O)n(-c4ccccc4)c(=O)n3[C@H]2[C@H](O)[C@@H]2O[C@H]12`, the composite z-score was determined as 0.456.
For `C#CCCCON=C1C[C@@H](O)[C@@H](O)[C@@H]2[C@@H]3C(=O)N(C(C)(C)C)C(=O)[C@@H]3CC[C@@H]12` the value was 0.148; for `CO[C@H]1COC(=O)CC=C[C@@H](C)[C@H](NS(=O)(=O)c2ccc(C)cc2)COC(=O)CCC[C@@H]1C`, -0.401.
As for `COc1ccc(COC(=O)NN=C2C[C@@H](O)[C@@H](O)[C@@H]3[C@@H]4C(=O)N(c5ccc(F)cc5F)C(=O)[C@@H]4CC[C@H]23)cc1`, the figure is 0.142.
`COc1ccc(O[C@H]2C=C[C@@H](c3ccccc3)O[C@@H]2COC(=O)CCC(C)=NOC[C@@H](O)[C@H]2O[C@@H]3OC(C)(C)O[C@@H]3[C@H]2O)cc1` came in with a composite z-score of 1.48.
The compound `CO[C@H]1COC(=O)CC=C[C@H](C)[C@@H](OC)COC(=O)[C@H](C)COC(=O)CC=C[C@@H]1C` gave a composite z-score of -0.344.
`CCOC(=O)C1=NO[C@]2(C=C(Br)C3(OCCCO3)[C@H]3O[C@H]32)C1` showed a composite z-score of 0.141.
Turning to `Cc1cc2c(nc1C)CCCCN2CC(C)ON=C1[C@H]2CCn3c(=O)n(-c4ccccc4)c(=O)n3[C@H]2[C@H](O)[C@@H]2O[C@H]12` (stereo not given in full), the composite z-score stood at 0.998.
As to `COc1ccc(O[C@H]2C=C[C@@H](c3ccccc3)O[C@@H]2COC(=O)CCC(C)=NO[C@@H]2O[C@H](COC(C)=O)[C@@H](OC(C)=O)[C@H](OC(C)=O)[C@H]2OC(C)=O)cc1`, the composite z-score worked out at 0.727.
For `Cc1cc2c(c(=O)o1)[C@@H](O)[C@H]1O[C@H]1C2=O` the value was 0.0376; for `CCOC(=O)CCN1C(=O)[C@H]2[C@H]3[C@H](O)[C@H](O)CC(=NNC(=O)OCc4ccccc4)[C@@H]3CC[C@H]2C1=O`, 0.967; for `O=C1[C@H]2[C@H]3[C@H](O)[C@H](O)CC(=NOC[C@@H](O)COCc4ccco4)[C@@H]3CC[C@H]2C(=O)N1C[C@@H]1CCCO1`, -0.239.
As for `CC(C)CON=C1C[C@@H](O)[C@@H](O)[C@@H]2[C@@H]3C(=O)N(C[C@@H]4CCCO4)C(=O)[C@@H]3CC[C@@H]12`, the figure is 1.38.
As for `CON=Cc1ccc(C(=O)N2[C@H](c3ccc(C)cc3)[C@@H](C)CC[C@H]2C(=O)OC)cc1`, the figure is 1.23.
The compound `C[C@@H](c1ccccc1)N1C(=O)[C@H]2[C@H]3[C@H](O)[C@H](O)CC(=O)[C@H]3CC[C@H]2C1=O` came in with a composite z-score of 0.461.
As for `CC(C)CON=C1C[C@@H](O)[C@@H](O)[C@@H]2[C@@H]3C(=O)N(Cc4ccc5c(c4)OCO5)C(=O)[C@@H]3CC[C@H]12`, the figure is 2.33; as for `CCN1C(=O)[C@H]2[C@H]3[C@H](O)[C@H](O)CC(=NOCC(C)C)[C@@H]3CC[C@H]2C1=O`, 2.08; as for `CC(C)=NO[C@H](C)c1cn([C@H](CO)Cc2ccccc2)nn1`, 1.09.
As for `CCCNC(=O)OC[C@H]1O[C@H](c2ccccc2)C=C[C@@H]1Oc1ccc(OC)cc1`, the figure is 0.361.
As for `C[C@@H]1CC[C@H]2C(=O)O[C@@H](Cc3ccccc3)CN2[C@H]1c1ccc(Br)cc1`, the figure is 1.16.
Compound `COc1ccc(O[C@H]2C=C[C@@H](c3ccccc3)O[C@@H]2CON=C(C)CCC(=O)OC[C@H]2O[C@H](c3ccccc3)C=C[C@@H]2Oc2ccc(OC)cc2)cc1` displayed a composite z-score of -1.78.
